Screening data (PubChem BioAssay)
In the library only some 1.5% were active in any assay of this set; here they are far more common.
IDE cell activ: activators of human insulin-degrading enzyme in cells | AID 493087 | activation, % at 5.96 µM | HEK cells, FAbeta-B cleavage, fluorescence polarization; 0% vehicle, 100% cell-free pure enzyme wells | 340,000 tested, 0.073% active;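 active = activation above the mean of all tested compounds plus 3 SD, set per screening campaign, cut at about 17% in these data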
GLD-1 RNA inh: GLD-1-TGE RNA interaction inhibition (C. elegans); Q17339; purified GLD-1 + fluorescein TGE RNA, fluorescence polarization; inhibition, % at 5.96 µM; 320,000 tested, 0.44% active; AID 2280;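 active = percent inhibition above a per-plate cutoff, the plate mean of test compounds plus 3 SD, cut at about 30% in these data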;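 also: 0% = DMSO wells with GLD-1 and probe and 100% = wells lacking GLD-1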
Target sequence (Q17339 whole entry, looked up): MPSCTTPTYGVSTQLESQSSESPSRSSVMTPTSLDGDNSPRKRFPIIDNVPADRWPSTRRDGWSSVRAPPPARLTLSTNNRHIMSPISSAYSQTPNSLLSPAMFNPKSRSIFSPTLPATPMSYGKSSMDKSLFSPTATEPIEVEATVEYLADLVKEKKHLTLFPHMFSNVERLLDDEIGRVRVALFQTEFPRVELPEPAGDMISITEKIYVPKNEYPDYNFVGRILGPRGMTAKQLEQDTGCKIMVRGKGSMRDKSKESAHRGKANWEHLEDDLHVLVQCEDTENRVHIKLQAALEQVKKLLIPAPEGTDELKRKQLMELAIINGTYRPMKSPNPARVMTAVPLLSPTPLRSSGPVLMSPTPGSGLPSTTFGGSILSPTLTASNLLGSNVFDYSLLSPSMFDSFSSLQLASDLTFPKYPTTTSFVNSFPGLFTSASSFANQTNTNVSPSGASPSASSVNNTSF
MCL1 BIM primary: MCL1-BIM-BH3 interaction inhibition (human); Q07820; GST-MCL1 / FITC-Bim-BH3 fluorescence polarization; inhibition, % at 10.9 µM; 320,000 tested, 0.68% active;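 active = inhibition above the mean inhibition of all tested compounds plus 3 SD, set per campaign, cut at about 40% in these data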;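 also: 0% = DMSO wells and 100% = unlabeled Bim-BH3 peptide control; higher means more loss of mP so more displacement of Bim peptide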
BCLXL inh: inhibitors of human Bcl-xL; AID 2129; inhibition, % at 10.9 µM; GST-Bcl-xL / FITC-Bim BH3 peptide fluorescence polarization; 320,000 tested, 0.7% active; Q07817;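 active = inhibition above the mean of all tested compounds plus 3 SD, cutoff set per campaign, cut at about 30% in these data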;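 also: 0% = DMSO wells and 100% = unlabeled Bim-BH3 peptide competitor; inhibitors lower millipolarization by displacing the labeled peptide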
Target sequence (Q07817 whole entry, looked up): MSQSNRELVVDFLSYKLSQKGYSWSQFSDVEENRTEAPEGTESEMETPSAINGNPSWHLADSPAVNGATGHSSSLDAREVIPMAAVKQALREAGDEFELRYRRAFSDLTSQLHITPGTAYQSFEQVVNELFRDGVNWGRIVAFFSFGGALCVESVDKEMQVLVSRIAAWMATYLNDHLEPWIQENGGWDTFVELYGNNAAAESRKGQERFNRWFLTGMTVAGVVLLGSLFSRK
IDE inh: inhibitors of human insulin-degrading enzyme in cells. P14735. inhibition, % at 5.59 µM. HEK cells, FAbetaB cleavage, fluorescence polarization. 320,000 tested, 0.41% active. AID 434962;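 active = percent inhibition above the average of all tested compounds plus 3 SD, set per screening campaign, cut at about 16% in these data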;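 also: IDE supplied by intact live HEK cells; FP after avidin binding of uncleaved biotin substrate so inhibition keeps polarization high; 0% = DMSO wells and 100% = 60 µM reference IDE inhibitor Ii1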
MEX-5 binding: C. elegans MEX-5 TCR-2 RNA binding activity. Q9XUB2. MEX-5/FITC-TCR2 RNA binding, fluorescence polarization; hits give low values. activity score (negative = inhibition of binding), % at 10 µM. 300,000 tested, 0.38% active. AID 1832;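 active = inhibition past about -25% in most replicates, and total fluorescence under double the plate's negative control median, limit read from the data; inconclusive = replicates evenly split on the limit, or fluorescence at least double controls; inactive = too little inhibition in most replicates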;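 also: 0% = DMSO and -100% = 5 µM competing unlabeled TCR2 RNA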
GLD-1 TGE cf: GLD-1 TGE RNA interaction inhibition, confirmation | shares compounds with GLD-1 RNA inh | GLD-1/FL-TGE RNA fluorescence polarization, biochemical | inhibition, % at 5.96 µM | 550 tested, 10% active | AID 2459;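 active = average inhibition across triplicates above the hit cutoff set in the primary screen, cut at about 32% in these data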;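 also: 0% = GLD-1 with RNA probe and DMSO and 100% = wells lacking GLD-1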
IDE cell inh cf: cellular human IDE inhibition, confirmation | shares compounds with IDE inh | inhibition, % at 5.59 µM | AID 435028 | 1,200 tested, 51% active | HEK cells, FAbetaB cleavage, fluorescence polarization;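 active = mean inhibition across triplicate wells above the cutoff set by the earlier primary insulin-degrading enzyme screen, cut at about 16% in these data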;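 also: 0% = DMSO wells and 100% = 60 µM reference IDE inhibitor Ii1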
HEK293 tox: HEK cell cytotoxicity, counter-screen for IDE inhibitors. shares compounds with IDE inh. HEK293 cytotoxicity, ATP luminescence. inhibition, % at 5.59 µM. 1,200 tested, 28% active; in the data active = inhibition above about 22%;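 also: 0% = vehicle wells and 100% = reference cytotoxic drug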
* = called active by the depositor; ? = inconclusive; nt = not tested or not shown.

SMILES	IDE cell activ	GLD-1 RNA inh	MCL1 BIM primary	BCLXL inh	IDE inh	MEX-5 binding	GLD-1 TGE cf	others
CCOC(=O)CC(NC(=O)CCS(=O)(=O)c1ccc2c(c1)n(C)c(=O)c(=O)n2C)c1ccc(C)cc1 (stereo not given)	2	3	3	4	0	-2	nt
COc1cc(N2CCCC2)c(OC)cc1/C=C1/NC(=S)NC1=O	-120	-22	-150	-57	118*	5	nt	IDE cell inh cf=150*;HEK293 tox=11
Cc1csc(NC(=O)c2cc3c(s2)-c2ccccc2OC3)n1	0	-2	-2	-1	0	3	nt
Cc1cc2n(n1)C(c1ccccc1)CC(c1ccc(Br)cc1)=N2 (stereo not given)	-23	53*	4	13	10	nt	16
O=C(NN1C(=O)/C(=C/c2ccc(O)cc2)SC1=S)c1cccc(O)c1	-104	-108	-110	-47	144*	?	nt	IDE cell inh cf=104*;HEK293 tox=9
CCN1C(=O)/C(=C/c2ccc(N3CCCC3)cc2)NC1=S	-152	-99	-118	-35	124*	8	nt	IDE cell inh cf=158*;HEK293 tox=23*
CCN(CC)S(=O)(=O)c1ccc(N2CCCC2)c(NC(=O)C2CSC3(C)CCC(=O)N23)c1 (stereo not given)	3	1	1	6	-1	3	nt
COc1cc(/C=c2\sc3nc(=O)c(-c4ccccc4)nn3c2=O)ccc1OCCC(C)C	-2	-10	-8	0	-5	nt	nt
O=C(C(=O)N1CCN(c2ccccc2)CC1)c1cn(CC(=O)N2CCCCCC2)c2ccccc12	3	31*	11	6	6	-7	7
O=c1oc2ccccc2cc1-c1nc2c(s1)CCc1ccccc1-2	5	-4	-13	11	1	-1	nt
Cc1cc2cc(OCC(=O)O)ccc2n1C	-3	39*	20	22	11	-1	5
Cc1ccc2c(cnn2C(=O)CCC(=O)N2CCCCC2)c1	4	0	0	0	-3	-1	nt
O=C(CSc1nnnn1-c1ccc(F)cc1)NCc1cccs1	2	-2	1	1	-5	nt	nt
Cc1cc2cc(CNC(=O)C(C)Oc3ccccc3)ccc2n1C (stereo not given)	6	57*	41*	38*	1	-4	7
COc1ccc(CN2CC(=O)N3[C@H]4c5cc(C)ccc5OC[C@@H]4[C@H](c4ccccc4)[C@]3(C)C2=O)cc1	1	33*	nt	nt	3	nt	15
Cc1nn2c(NCCCN(C)C)c3c(nc2c1-c1ccccc1)CCC3	0	31*	2	0	-1	-2	4
CCN(CC)c1ccc(/C=C(/C#N)C(=O)NCc2ccccc2)o1	-104	-257	-361	-154	103*	4	nt	IDE cell inh cf=153*;HEK293 tox=6
Cc1ccc(S(=O)(=O)Nc2ccc(NC(=O)c3c(F)c(F)c(F)c(F)c3F)cc2)cc1	5	4	1	4	0	-3	nt
CCOC(=O)C1=C(O)c2ccccc2C(=O)/C1=C\c1ccc(CC)cc1	-19	38*	31	24	4	4	-3
COc1ccc(CN2CC(=O)N3[C@H]4c5ccccc5OC[C@@H]4[C@H](c4ccccc4)[C@]3(C)C2=O)cc1	8	45*	16	20	4	nt	4
CCOC(=O)CCC(=O)NCc1ccc2c(c1)cc(C)n2C	1	31*	44*	38*	2	-4	11
COc1ccc(N2C(=O)C3C(C2=O)C(C(=O)c2ccc(Cl)cc2)N2CCCC32)cc1 (stereo not given)	-15	17	4	17	9	1	nt
Cc1cc2nc3n(c2cc1C)CC1CC(C(=O)NCc2ccco2)N(C)C31 (stereo not given)	4	-6	0	-1	-2	0	nt
CCOc1ccc(S(=O)(=O)N2CCN(C(=O)C3CC3C)CC2)cc1 (stereo not given)	-1	3	nt	nt	-3	nt	nt
O=C(Nc1ccccc1)Nc1ccc(Cl)nc1Cl	-3	36*	2	-3	0	1	-4
SMILES	IDE cell activ	GLD-1 RNA inh	MCL1 BIM primary	BCLXL inh	IDE inh	MEX-5 binding	GLD-1 TGE cf	others
CC(=O)c1c(C)[nH]c(C(=O)NNC(=O)COc2cc(C)cc(C)c2)c1C	1	nt	nt	nt	nt	nt	nt
CN(CCC(=O)Nc1ccc(Cl)cc1)Cc1ccccc1	2	-1	4	5	0	0	nt
COc1ccc2ccccc2c1CNC(=O)CC1C(=O)NCCN1CC(C)(C)C (stereo not given)	2	-7	-4	0	0	2	nt
Cc1cccc(NC(=O)N2CCC(C(=O)c3ccc(F)cc3)CC2)c1	3	-1	-2	2	4	-3	nt
COc1cc(NC(=O)c2cccs2)cc(OC)c1	5	52*	10	7	8	3	-2
COc1cc(/C=N/n2c(=S)[nH]nc(C)c2=O)cc([N+](=O)[O-])c1O	nt	2	8	6	-4	-4	nt
CC(=O)Nc1ccc2nc3ccccc3nc2c1	5	48*	50*	59*	7	-18	34*
CC(C)CCNC(=O)NC(=O)COc1ncnc2sccc12	2	4	5	5	1	-4	nt
CN1CCN(C(=S)c2ccc([N+](=O)[O-])cc2)CC1	4	79*	2	3	2	2	0
COc1cccc(OCCNc2cc(N3CCCCC3)ccc2[N+](=O)[O-])c1	2	59*	3	4	8	0	-3
CC(C)(C)NC(=O)NC(=O)CN1CCN(c2ccccc2)CC1	-5	2	1	5	-2	1	nt
O=C(N/N=C/c1cccnc1)c1ccc(O)cc1	1	3	-2	4	-8	-3	nt
Cc1cc(/C=C2\SC(=S)NC2=O)cc(C)c1O	-8	-24	-42	-18	16*	17	nt	IDE cell inh cf=31*;HEK293 tox=11
CCCC[C@@H]1CNCCN1CCc1cc(C(F)(F)F)cc(C(F)(F)F)c1	5	4	-8	5	5	0	nt
O=C(CN1C(=O)NC2(CCCCC2)C1=O)Oc1ccc2c(C(F)(F)F)cc(=O)oc2c1	2	59*	39	33*	4	1	49*
CC(=O)Nc1ccc(S(=O)(=O)N(C)CC(=O)OCC(=O)Nc2cccnc2Cl)cc1	5	3	4	7	-6	-1	nt
CN1C2C=C3C(C#N)=C(N)C(C#N)(C#N)[C@@H](c4cccs4)C3C1CC2 (stereo not given in full)	1	33*	46*	43*	6	-11	4
